Compounds with a hit are over-represented: about 9% of the library has one in this group of screens.
HP1b chromo inh: HTS for Inhibitors of HP1-beta Chromodomain Interactions with Methylated Histone Tails | Chromobox protein homolog 1 (Homo sapiens), P83916 | Potency, µM (series often up to 114 µM), inactives show at the top dose activity change, negative = inhibition, usual class: inhibitors | AlphaScreen HP1-beta / biotin-H3K9me3 peptide binding | AID 540317, 2011 | 390,000 compounds, 0.56% hits; also: nearly all actives have a fitted effect of over 70% in size
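Compound inhibition of the preformed complex between 50 nM HP1-beta and 50 nM biotinylated H3K9me3 peptide was read by AlphaScreen. Buffer was PBS pH 7.4 with 0.01% Tween-20. Incubations ran 30 min at room temperature, with 10 ug/mL donor/acceptor beads.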
G9a inh: qHTS Assay for Inhibitors of Histone Lysine Methyltransferase G9a; Histone-lysine N-methyltransferase EHMT2 (Homo sapiens), Q96KQ7; G9a H3K9 monomethylation, AlphaScreen, 2 h; Potency, µM (top dose mostly 102 µM), for the others: at the top dose activity, negative = inhibition, most hits filed as inhibitors; 350,000 compounds, 8.8% hits; AID 504332, 2011; also: % is scaled to controls: 0 for no effect and ±100 for the full control effect; nearly all actives have a fitted effect of over 75% in size
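AlphaScreen detection with an anti-monomethyl H3K9 antibody quantified product after a 2 h room-temperature reaction containing 500 nM biotinylated H3K9 peptide, 20 µM SAM and 20 nM enzyme, which had been preincubated 15 min with compound.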
JMJD2A Tudor inh: qHTS Assay for Inhibitors of JMJD2A-Tudor Domain. Lysine-specific demethylase 4A (Homo sapiens), O75164. AlphaScreen JMJD2A-Tudor / H3K4me3 peptide binding. Potency, µM (highest dose often 114 µM), without a hit: at the top dose activity change, negative = inhibition, most hits filed as inhibitors. 390,000 compounds, 4.4% hits. AID 504339, 2011; also: % is scaled to controls: 0 for no effect and ±100 for the full control effect; nearly all actives have a fitted effect of over 50% in size
PLK1 PBD inh: qHTS for Inhibitors of PLK1-PDB (polo-like kinase 1 - polo-box domain): Primary Screen; AID 720504, 2013; Serine/threonine-protein kinase PLK1 (Homo sapiens), P53350; Potency, µM, without a hit: max response, negative = inhibition, hits mostly inhibitors; Plk1 PBD binding of FITC phosphopeptide, fluorescence polarization; 360,000 compounds, 2.8% hits; also: series mostly up to about 57 µM; % is scaled to controls: 0 for no effect and ±100 for the full control effect; nearly all actives have a fitted effect of over 65% in size
ALOX12 inh: Primary qHTS assay for inhibitors of human arachidonate 12S-lipoxygenase (ALOX12): Round 2; Potency, µM (doses to about 108 µM), for inactives: top-dose activity change, negative = inhibition, most hits filed as inhibitors; Polyunsaturated fatty acid lipoxygenase ALOX12 (Homo sapiens), P18054; purified 12hLO, xylenol orange hydroperoxide absorbance; AID 1671190, 2021; 580,000 compounds, 1.1% hits; also: % is scaled to controls: 0 for no effect and ±100 for the full control effect
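Hydroperoxide product was detected by ferrous iron/xylenol orange as the 573 to 405 nm absorbance ratio. Arachidonic acid at 40 uM (final) was turned over for 30 min at room temperature by 150 nM human 12hLO, pH 7.0 Hepes buffer, after 15 min compound preincubation.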
BAZ2B inh: qHTS Assay for Inhibitors of BAZ2B; Bromodomain adjacent to zinc finger domain protein 2B (Homo sapiens), Q9UIF8; AlphaScreen BAZ2B-H3K14Ac peptide displacement; Potency, µM (doses to about 114 µM), inactives show at the highest dose activity change, negative = inhibition, most hits filed as inhibitors; 360,000 compounds, 4.4% hits; also: % is scaled to controls: 0 for no effect and ±100 for the full control effect; nearly all actives have a fitted effect of over 60% in size
Target sequence (Q9UIF8 whole entry, looked up, the tested form may be a part): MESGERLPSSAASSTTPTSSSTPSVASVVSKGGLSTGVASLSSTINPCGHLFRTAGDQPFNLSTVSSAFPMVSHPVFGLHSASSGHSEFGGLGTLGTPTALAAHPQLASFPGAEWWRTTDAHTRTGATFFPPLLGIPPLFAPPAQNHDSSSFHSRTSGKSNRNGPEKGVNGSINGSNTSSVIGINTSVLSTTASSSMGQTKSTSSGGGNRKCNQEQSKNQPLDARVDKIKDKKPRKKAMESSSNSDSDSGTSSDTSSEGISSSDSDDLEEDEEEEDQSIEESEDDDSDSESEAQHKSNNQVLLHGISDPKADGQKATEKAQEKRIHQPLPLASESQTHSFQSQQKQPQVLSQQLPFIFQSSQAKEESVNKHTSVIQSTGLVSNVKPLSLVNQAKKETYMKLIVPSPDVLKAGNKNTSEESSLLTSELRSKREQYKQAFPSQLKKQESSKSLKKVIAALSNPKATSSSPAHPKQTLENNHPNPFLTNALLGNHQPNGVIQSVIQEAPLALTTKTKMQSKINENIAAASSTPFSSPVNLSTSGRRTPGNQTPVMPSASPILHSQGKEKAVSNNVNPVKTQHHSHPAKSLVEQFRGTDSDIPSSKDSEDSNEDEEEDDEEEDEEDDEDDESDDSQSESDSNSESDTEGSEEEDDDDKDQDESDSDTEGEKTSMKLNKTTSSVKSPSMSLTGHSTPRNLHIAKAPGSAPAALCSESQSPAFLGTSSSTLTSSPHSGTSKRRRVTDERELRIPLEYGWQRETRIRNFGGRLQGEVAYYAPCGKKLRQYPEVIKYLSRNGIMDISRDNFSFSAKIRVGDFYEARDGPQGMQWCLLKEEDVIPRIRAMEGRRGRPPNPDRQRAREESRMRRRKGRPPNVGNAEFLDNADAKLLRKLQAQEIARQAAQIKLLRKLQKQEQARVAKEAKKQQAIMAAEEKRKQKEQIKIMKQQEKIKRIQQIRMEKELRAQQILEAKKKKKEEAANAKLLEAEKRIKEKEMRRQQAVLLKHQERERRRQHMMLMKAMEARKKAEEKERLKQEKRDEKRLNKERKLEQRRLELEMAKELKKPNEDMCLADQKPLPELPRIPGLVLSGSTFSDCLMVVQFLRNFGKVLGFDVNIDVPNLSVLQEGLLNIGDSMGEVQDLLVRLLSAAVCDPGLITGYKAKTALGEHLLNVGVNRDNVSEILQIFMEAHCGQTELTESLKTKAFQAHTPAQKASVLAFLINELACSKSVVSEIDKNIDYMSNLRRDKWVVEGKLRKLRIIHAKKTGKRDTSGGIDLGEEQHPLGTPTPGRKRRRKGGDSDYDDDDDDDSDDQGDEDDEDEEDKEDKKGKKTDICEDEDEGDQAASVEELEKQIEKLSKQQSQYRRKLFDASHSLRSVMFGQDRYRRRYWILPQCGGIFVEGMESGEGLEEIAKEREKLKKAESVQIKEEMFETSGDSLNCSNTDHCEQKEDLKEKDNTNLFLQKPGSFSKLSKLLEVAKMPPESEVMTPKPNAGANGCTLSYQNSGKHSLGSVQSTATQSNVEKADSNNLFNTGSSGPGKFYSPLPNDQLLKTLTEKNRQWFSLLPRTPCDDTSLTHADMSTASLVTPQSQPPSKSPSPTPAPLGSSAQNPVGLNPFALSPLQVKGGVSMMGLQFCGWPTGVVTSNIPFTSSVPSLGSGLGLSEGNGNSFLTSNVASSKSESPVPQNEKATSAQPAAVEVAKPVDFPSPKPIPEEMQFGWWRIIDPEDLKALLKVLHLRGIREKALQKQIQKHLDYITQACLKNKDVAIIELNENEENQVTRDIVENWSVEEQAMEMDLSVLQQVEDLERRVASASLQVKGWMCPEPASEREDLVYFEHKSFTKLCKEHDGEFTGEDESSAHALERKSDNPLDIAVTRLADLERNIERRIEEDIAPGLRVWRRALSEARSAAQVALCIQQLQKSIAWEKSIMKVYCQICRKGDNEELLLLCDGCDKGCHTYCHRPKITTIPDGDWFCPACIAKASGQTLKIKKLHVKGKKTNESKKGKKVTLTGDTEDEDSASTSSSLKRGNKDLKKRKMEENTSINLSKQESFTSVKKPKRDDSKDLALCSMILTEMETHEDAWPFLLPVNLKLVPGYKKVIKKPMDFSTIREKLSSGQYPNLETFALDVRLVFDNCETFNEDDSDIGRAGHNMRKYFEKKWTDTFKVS
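Complex of BAZ2B and biotin-H3K14Ac (50 nM apiece) forms over 30 min at RT, then faces library compounds up to 110 uM for another 30 min; AlphaScreen beads added, 20 min dark incubation, luminescence read.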
* marks the source's active call; other numbers are inactive results; ? = inconclusive; . = no result shown; [ ] = remark or other dose. Calls follow the shape of the dose curve; as a rule, active = well fitted curve in the direction sought with a large enough effect; inconclusive = small, poorly fitted or top-dose-only effect, or another doubt; inactive = no such curve, though single readings can be large; an effect the other way counts as inactive or inconclusive. Potency is read from the fitted curve at half-maximal effect.

SMILES | HP1b chromo inh | G9a inh | JMJD2A Tudor inh | PLK1 PBD inh | ALOX12 inh | BAZ2B inh
COc1ccc(-c2nc(C)c(CCNC(=O)c3c(F)cccc3F)s2)cc1 | 18.5%[57 µM] | 0.7%[59 µM] | -13.9% | . | 0.0% | 2.0%
S=c1sc2c(Cl)ncnc2n1-c1ccccc1 | 25.9% | 44.7µM* | 1.0% | -17.6% | -12.9% | -22.6%
CCN(CC)S(=O)(=O)N1CCN(CC(=O)Nc2c(C#N)c(C)c(C)n2Cc2ccco2)CC1 | . | . | . | . | -34.5% | .
CCc1[nH]c(=S)c(C#N)c(-c2ccccc2)c1C(=O)OC | 19.9% | 15.8µM* | ? | ? | ? | -5.9%
O=C(CNS(=O)(=O)c1ccc(Cl)cc1)NNC(=O)c1cccnc1 | 40.4% | ? | 2.2% | 9.47µM* | 4.3% | .
C#CCOCCOCCOCCNc1nc(N2CCN(C(=O)[C@H]([C@@H](C)CC)n3cc(CCC(=O)O)nn3)CC2)nc(N2CCN(C(=O)[C@H](CCCCN)n3cc(CCC(=O)O)nn3)CC2)n1 | 14.8% | . | -21.0% | -8.4% | ? | .
Cc1ccc(CNC(=O)c2ccc(N3CCC4(CC3)CC(c3ccccc3)=NO4)c([N+](=O)[O-])c2)cc1 | ? | 70.8µM* | -34.7% | -12.1% | -7.3% | -31.0%
CC(NC(=O)c1cc(=O)[nH]c2ccccc12)c1ccccc1 (centres undefined) | 47.0% | -2.8% | -8.1% | -10.3% | -17.3% | -4.2%
CCOC(=O)CCCCC(=O)c1[nH]c(=O)[nH]c1CSc1nc(C)cc(=O)[nH]1 | 18.2% | ? | ? | -16.4% | -5.8% | 50.1µM*
CCc1c(C)nc2nc(NC(C)=O)[nH]n2c1=O | 13.5% | ? | -27.8% | -1.4% | ? | -10.1%
COc1ccc(C(=O)C2CCCN(Cc3cc(C)c(O)c(C)c3)C2)c(OC)c1 (centres undefined) | 7.6% | . | -15.8% | -14.5% | 3.9% | 0.3%
COc1ccc(-c2noc3c2-c2nc(-c4ccc(C)cc4)sc2CC3)cc1 | 21.7% | . | -13.4% | -7.3% | -8.7% | .
O=C(O)c1ccc2c(c1)C(=O)/C(=C\c1ccco1)C2=O | ? | 8.91µM* | 25.1µM* | 8.44µM* | ? | 35.5µM*
Cc1ccc(S(=O)(=O)N2CCN(C(=O)Cc3ccc(S(=O)(=O)N4CCOCC4)s3)CC2)cc1 | 36.0% | 79.4µM* | -8.2% | -5.4% | 419.6% | -18.1%
Cc1ccc(C(C)NC(=O)Nc2ccc(N3CCOCC3)nc2)o1 (centres undefined) | . | . | . | . | 22.0% | .
O=C(CSc1nnc(COc2ccccc2)o1)c1ccccc1 | 53.6% | 19.5%[59 µM] | 20.9% | -4.9% | 1.4% | 3.4%
O=C(N/N=C/c1ccc(Cl)cc1Cl)c1ccc2nc[nH]c2c1 | 26.4% | 70.8µM* | 7.4% | -13.6% | 3.3% | -32.6%
O=C(O)CN1C(=O)S/C(=C\c2ccc3c(c2)OCO3)C1=O | 50.4% | . | 1.7% | -15.3% | ? | .
O=[N+]([O-])c1cc([N+](=O)[O-])c(Oc2cccc3c2CCCC3)cc1NN1CCCCC1 | 0.4% | . | -34.0% | -13.7% | 4.4% | .
COc1cccc(CNc2ccc3c(c2)CCC3)c1 | -14.0% | 14.1µM* | ? | -17.0% | ? | ?
Cc1cc(Cl)ccc1OCC(=O)n1cc(C(=O)c2cc(Cl)ccc2O)cn1 | . | 79.4µM* | . | . | . | -7.9%
Cc1ccc(OCCOCCNC(C)C)c(Br)c1 | ? | . | 10µM* | -3.2% | ? | 56.2µM*
Cc1cc(C)c(NC(=O)C(C)n2c(=O)cc(C)c3c(C)nn(-c4ccccc4)c32)c(C)c1 (centres undefined) | 34.7% | 8.1%[59 µM] | -14.3% | . | -25.9% | 0.2%
Cn1c(=O)c(-c2cc(Br)ccc2N)nc2ccccc21 | -19.7% | 50.1µM* | ? | -1.1% | 0.0% | -16.7%
O=C(NCCCN1CCOCC1)c1ccc(-c2ccc(Cl)cc2)o1 | 39.5% | ? | -19.0% | 2.2% | ? | ?
SMILES | HP1b chromo inh | G9a inh | JMJD2A Tudor inh | PLK1 PBD inh | ALOX12 inh | BAZ2B inh
O=C(O)c1cccc(NC(CNS(=O)(=O)c2ccc(Cl)cc2)c2ccccc2)c1 (centres undefined) | 6.3% | ? | -22.8% | -13.1% | ? | 79.4µM*
N#Cc1ccc[n+](CC(=O)c2ccc(NC(=O)c3ccccc3)cc2)c1 | 46.0% | 44.7µM* | 1.0% | -5.6% | ? | -0.4%
Nc1ccc(/C=C/c2ccc(N)cc2S(=O)(=O)O)c(S(=O)(=O)O)c1 | . | ? | . | . | -6.0%[0.22 µM] | .
O=[N+]([O-])c1ccc(O)c(/C=N/Nc2ccccc2Cl)c1 | -2.7% | 6.31µM* | -7.5%[11.4 µM] | 26.7µM* | ? | -26.0%
O=C(c1ccc[nH]1)N1O[C@@H]2C=C[C@H]1C2 | 36.1% | . | -13.7% | -4.1% | 12.7% | .
Cc1ccc(CNc2oc(-c3ccco3)nc2S(=O)(=O)c2ccccc2)cc1 | 1.7% | 11.2µM* | -19.4% | -5.9% | -0.4% | -31.5%
Oc1ccc2ccccc2c1CNc1ccc2ccccc2c1 | ? | . | 31.6µM* | -12.5% | ? | .
O=C(CCS(=O)(=O)c1ccccc1)N(CCCN1CCOCC1)c1nc2ccc(F)cc2s1 | 36.7% | 22.4µM* | -17.9% | ? | -23.1% | 2.9%
COCCNC(=O)CCc1ccc2c(c1)CN(C(=O)NC(C)C)CCO2 | . | . | . | . | 10.9% | .
Cc1cc(C2=CC(C)(c3cc(C)oc3C)Nc3nc(C(F)(F)F)nn32)c(C)o1 (centres undefined) | . | ? | . | . | . | 56.2µM*
Cc1ccc(S(=O)(=O)NNC(=O)c2cccc(O)c2)cc1 | 38.5% | -1.4% | -18.2% | -10.7% | -0.3% | -0.4%
Cc1ccc(CCNC(=O)C2CCN(S(=O)(=O)N3CCOCC3)CC2)cc1 | ? | 10.0% | 28.2µM* | 7.3% | -7.3% | -3.9%
Cc1c(CC(=O)N2CCOCC2)c2c(n1Cc1ccc(F)cc1)CCCC2=O | . | . | . | . | -17.1% | .
COc1ccc(C(=O)Nc2ccc(C(=O)Nc3cccnc3)cc2)cc1 | ? | 50.1µM* | -34.0% | 10.6% | 5.0% | -25.8%
COC(=O)CN1C(=S)N(c2ccc(Cl)cc2)C(=O)C1CC(=O)Nc1ccc(Cl)cc1 (centres undefined) | -13.3% | 18.8%[59 µM] | -5.3% | -4.3% | 35.5µM* | ?
CC(C)(C)c1ccccc1OCC(=O)Nc1ncn[nH]1 | 37.8% | 35.5µM* | -14.0% | -7.3% | 25.5% | ?

Source: PubChem
